Results reported in PubChem BioAssay (NCI).
About 83,000 compounds went through this panel and 20% of them were active in at least one assay; those are over-represented in the sample as a whole.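 Growth was measured after 48 h exposure to one concentration of compound in 96-well plates. Values under 10 count as active.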 The source made the active and inactive calls.

Tests used:
Experiment in all cases: NCI-60 one-dose screen, 48 h (100 = growth as untreated, 0 = no growth, -100 = all killed)
Details in all cases: 10 µM unless noted
DU-145 prostate = system: DU-145 prostate
K-562 leukemia = system: K-562 leukemia
MALME-3M melanoma = system: MALME-3M melanoma
MDA-MB-231 breast = system: MDA-MB-231 breast
SF-268 CNS = system: SF-268 CNS
SF-295 CNS = system: SF-295 CNS
SF-539 CNS = system: SF-539 CNS
UACC-257 melanoma = system: UACC-257 melanoma
HCT-15 colon = system: HCT-15 colon
HT29 colon = system: HT29 colon
SNB-75 CNS = system: SNB-75 CNS
SNB-19 CNS = system: SNB-19 CNS
U251 CNS = system: U251 CNS
PC-3 prostate = system: PC-3 prostate
UACC-62 melanoma = system: UACC-62 melanoma
LOX IMVI melanoma = system: LOX IMVI melanoma
SK-MEL-5 melanoma = system: SK-MEL-5 melanoma
SK-MEL-28 melanoma = system: SK-MEL-28 melanoma

Measured: growth

CN(C)CCn1cc(-c2ccc3c(Nc4ccc(CC(=O)Nc5cccc(F)c5)cc4)ncnc3c2)cn1
inactive: HCT-15 colon 22.1% [30 µM]
active: DU-145 prostate -95.8% [30 µM] | K-562 leukemia -29.2% [30 µM] | MALME-3M melanoma -92% [30 µM] | MDA-MB-231 breast -85.7% [30 µM] | SF-268 CNS -61.7% [30 µM] | SF-295 CNS -79.8% [30 µM] | SF-539 CNS -94.2% [30 µM] | UACC-257 melanoma -59.7% [30 µM] | HT29 colon -40.7% [30 µM] | SNB-75 CNS -87% [30 µM] | SNB-19 CNS -60% [30 µM] | U251 CNS -52.4% [30 µM] | PC-3 prostate -25.2% [30 µM] | UACC-62 melanoma -81.6% [30 µM] | LOX IMVI melanoma -50.2% [30 µM]

COc1cc(/C=C/c2nc(Nc3ccc(S(=O)(=O)Nc4cc(C)on4)cc3)c3ccccc3n2)ccc1O
inactive: DU-145 prostate 92.2% | K-562 leukemia 17.8% | MALME-3M melanoma 62.6% | MDA-MB-231 breast 62.8% | SF-268 CNS 76.1% | SF-295 CNS 70.8% | SF-539 CNS 61.9% | UACC-257 melanoma 83.2% | HCT-15 colon 31.8% | HT29 colon 85.4% | SNB-75 CNS 59.7% | SNB-19 CNS 64.3% | U251 CNS 61.4% | PC-3 prostate 80.4% | SK-MEL-5 melanoma 52.6% | UACC-62 melanoma 46.6% | LOX IMVI melanoma 59.5% | SK-MEL-28 melanoma 74%

O=C(O)C1C[C@](O)(c2ccc(F)cc2)[C@@H](c2ccc(F)cc2)O1 (some centres undefined)
inactive: DU-145 prostate 139% | K-562 leukemia 89.3% | MALME-3M melanoma 113% | MDA-MB-231 breast 115% | SF-268 CNS 117% | SF-295 CNS 94.2% | SF-539 CNS 125% | UACC-257 melanoma 111% | HCT-15 colon 131% | HT29 colon 120% | SNB-75 CNS 114% | SNB-19 CNS 97.5% | U251 CNS 110% | PC-3 prostate 85.9% | SK-MEL-5 melanoma 129% | UACC-62 melanoma 108% | LOX IMVI melanoma 111% | SK-MEL-28 melanoma 129%

COc1ccc(/C(C)=C(\c2ccc(Cl)cc2)c2ccc(OCCN3CCCCCC3)cc2)cc1F
inactive: DU-145 prostate 67.5% | MDA-MB-231 breast 55.1% | SF-268 CNS 68.3% | SF-539 CNS 24.5% | UACC-257 melanoma 39% | HT29 colon 10% | SNB-75 CNS 75.6% | SNB-19 CNS 65.9% | U251 CNS 39.8% | PC-3 prostate 41% | UACC-62 melanoma 48.2% | SK-MEL-28 melanoma 26%
active: K-562 leukemia 1.96% | MALME-3M melanoma -3.61% | SF-295 CNS -7.79% | HCT-15 colon -23.9% | LOX IMVI melanoma -47%

CCOC(=O)c1sc(-c2ccc(OS(=O)(=O)c3ccc(C(C)(C)C)cc3)c(C=O)c2)nc1C
inactive: DU-145 prostate 43.8% | K-562 leukemia 16.1% | MALME-3M melanoma 45.1% | MDA-MB-231 breast 53.7% | SF-268 CNS 32.9% | SF-295 CNS 28.6% | SF-539 CNS 45.6% | UACC-257 melanoma 52% | HCT-15 colon 12.5% | HT29 colon 19.7% | SNB-75 CNS 22.9% | SNB-19 CNS 29.7% | U251 CNS 26% | PC-3 prostate 16.2% | UACC-62 melanoma 46.1% | LOX IMVI melanoma 43.3% | SK-MEL-28 melanoma 81.9%

COc1cccc(/C=C2\COc3ccc(O)cc3C2=O)c1OC
inactive: DU-145 prostate 45.1% | MALME-3M melanoma 73.9% | MDA-MB-231 breast 85.1% | SF-268 CNS 85% | SF-295 CNS 95.7% | SF-539 CNS 72.2% | UACC-257 melanoma 83.3% | HCT-15 colon 45.4% | HT29 colon 19.2% | SNB-75 CNS 86.5% | SNB-19 CNS 67.4% | U251 CNS 54.3% | PC-3 prostate 56.2% | UACC-62 melanoma 71% | SK-MEL-28 melanoma 96.6%
active: K-562 leukemia 5.8% | LOX IMVI melanoma -19.7%

COc1ccc(-n2sc(=O)n(Cc3ccc(COC(=O)C(C)c4ccc(CC(C)C)cc4)cc3)c2=O)cc1 (centres undefined)
inactive: DU-145 prostate 43.9% | MDA-MB-231 breast 62.4% | SF-268 CNS 71.9% | SF-295 CNS 97.2% | SF-539 CNS 26.8% | UACC-257 melanoma 54.9% | HCT-15 colon 36.3% | HT29 colon 22% | SNB-75 CNS 46.7% | SNB-19 CNS 80.5% | U251 CNS 75.3% | PC-3 prostate 61.7% | UACC-62 melanoma 55.2% | SK-MEL-28 melanoma 52.8%
active: K-562 leukemia -11.6% | MALME-3M melanoma -49.4% | LOX IMVI melanoma -75.9%

CCCCC1COc2cccc3c(SCC(=O)N(C)c4cccc(Cl)c4)cc[n+]1c23 (centres undefined)
inactive: DU-145 prostate 120% | K-562 leukemia 97.8% | MALME-3M melanoma 104% | MDA-MB-231 breast 101% | SF-268 CNS 118% | SF-295 CNS 99.3% | SF-539 CNS 97.5% | UACC-257 melanoma 113% | HCT-15 colon 101% | HT29 colon 100% | SNB-75 CNS 137% | SNB-19 CNS 98.7% | U251 CNS 112% | PC-3 prostate 106% | UACC-62 melanoma 101% | LOX IMVI melanoma 102% | SK-MEL-28 melanoma 106%

COc1ccc(OC)c(/C=C2\COc3ccc(O)c(O)c3C2=O)c1
active: DU-145 prostate 3.87% | K-562 leukemia 5.87% | MALME-3M melanoma -5.32% | MDA-MB-231 breast 9.33% | SF-539 CNS -23.1% | HCT-15 colon 1.18% | LOX IMVI melanoma -63.1%
inactive: SF-268 CNS 15.9% | SF-295 CNS 78.4% | UACC-257 melanoma 49.4% | HT29 colon 33.7% | SNB-75 CNS 11.7% | SNB-19 CNS 33.9% | U251 CNS 19% | PC-3 prostate 26.6% | UACC-62 melanoma 28.9% | SK-MEL-28 melanoma 48.7%

C=C1C(=O)O[C@H]2[C@H]1CC/C(COC(=O)/C=C\C(=O)NCc1ccc(Cn3c(=O)sn(-c4ccc(Cl)cc4)c3=O)cc1)=C\CC[C@@]1(C)O[C@@H]21
inactive: SF-295 CNS 56.2%
active: DU-145 prostate -94.7% | K-562 leukemia -20.5% | MALME-3M melanoma -93.1% | MDA-MB-231 breast -86.1% | SF-268 CNS -74.4% | SF-539 CNS -100% | UACC-257 melanoma -64.8% | HCT-15 colon -33.8% | HT29 colon -28.3% | SNB-75 CNS -83.5% | SNB-19 CNS -8.33% | U251 CNS -78.3% | PC-3 prostate -64.1% | UACC-62 melanoma -97.6% | LOX IMVI melanoma -84.9% | SK-MEL-28 melanoma -93.5%

C=C1C(=O)O[C@H]2[C@H]1CC/C(COC(=O)/C=C\C(=O)NCc1ccc(Cn3c(=O)sn(-c4ccc(C#N)cc4)c3=O)cc1)=C\CC[C@@]1(C)O[C@@H]21
active: DU-145 prostate -94.4% | K-562 leukemia -8.61% | MALME-3M melanoma -95% | MDA-MB-231 breast -86% | SF-268 CNS -75.2% | SF-539 CNS -99.3% | UACC-257 melanoma -68.2% | HCT-15 colon -33.9% | HT29 colon -13.2% | SNB-75 CNS -82.2% | SNB-19 CNS -65% | U251 CNS -66.4% | PC-3 prostate -62.4% | UACC-62 melanoma -99.4% | LOX IMVI melanoma -86.8% | SK-MEL-28 melanoma -96.2%
inactive: SF-295 CNS 56.4%

COc1ccc(/C(C)=C(\c2ccc(Cl)cc2)c2ccc(OCCN3CCCC3)cc2)cc1F
inactive: DU-145 prostate 49.6% | MDA-MB-231 breast 36.7% | SF-268 CNS 54.7% | SNB-75 CNS 47.6% | SNB-19 CNS 42.8% | U251 CNS 19.1% | PC-3 prostate 30%
active: K-562 leukemia -1.68% | MALME-3M melanoma -38.2% | SF-295 CNS -42.9% | SF-539 CNS 3.19% | UACC-257 melanoma 2.99% | HCT-15 colon 1.16% | HT29 colon -10.5% | UACC-62 melanoma -30.2% | LOX IMVI melanoma -88.3% | SK-MEL-28 melanoma -42.1%

C=C1C(=O)O[C@H]2[C@H]1CC/C(COC(=O)/C=C\C(=O)NCc1ccc(Cn3c(=O)sn(-c4ccc(OC)cc4)c3=O)cc1)=C\CC[C@@]1(C)O[C@@H]21
inactive: SF-295 CNS 55%
active: DU-145 prostate -84% | K-562 leukemia 0.146% | MALME-3M melanoma -92% | MDA-MB-231 breast -89.6% | SF-268 CNS -78.3% | SF-539 CNS -99.3% | UACC-257 melanoma -62.2% | HCT-15 colon -58.1% | HT29 colon -22.9% | SNB-75 CNS -57.8% | SNB-19 CNS 7.17% | U251 CNS -60.3% | PC-3 prostate -58% | UACC-62 melanoma -99.6% | LOX IMVI melanoma -88.6% | SK-MEL-28 melanoma -92%

Cc1nc(Nc2ccc(S(=O)(=O)Nc3cc(C)on3)cc2)c2ccccc2n1
inactive: DU-145 prostate 112% | K-562 leukemia 99.9% | MALME-3M melanoma 93.2% | MDA-MB-231 breast 108% | SF-268 CNS 99.5% | SF-295 CNS 95.4% | SF-539 CNS 97.6% | UACC-257 melanoma 103% | HCT-15 colon 99.1% | HT29 colon 98.6% | SNB-75 CNS 83.2% | SNB-19 CNS 110% | U251 CNS 101% | PC-3 prostate 96.9% | SK-MEL-5 melanoma 99.7% | UACC-62 melanoma 98.2% | LOX IMVI melanoma 102% | SK-MEL-28 melanoma 110%

Cn1cc(-c2ccc3nc(-c4ccc(CC(=O)Nc5cc(C(C)(C)C)no5)cc4)cnc3c2)cn1
inactive: DU-145 prostate 22.6% [30 µM] | SF-268 CNS 27.4% [30 µM] | SF-295 CNS 23.2% [30 µM] | SF-539 CNS 16.3% [30 µM] | UACC-257 melanoma 41.9% [30 µM] | HCT-15 colon 11.5% [30 µM] | HT29 colon 58.4% [30 µM] | SNB-75 CNS 26.5% [30 µM] | SNB-19 CNS 53.6% [30 µM] | U251 CNS 37.3% [30 µM] | PC-3 prostate 40.2% [30 µM] | LOX IMVI melanoma 20.1% [30 µM] | SK-MEL-28 melanoma 37.5% [30 µM]
active: K-562 leukemia 4.38% [30 µM] | MALME-3M melanoma 0.481% [30 µM] | MDA-MB-231 breast -5.94% [30 µM] | UACC-62 melanoma 9.8% [30 µM]

COc1ccc(/C=C2\COc3ccc(O)cc3C2=O)cc1OC
active: K-562 leukemia 8.84%
inactive: DU-145 prostate 65.7% | MALME-3M melanoma 92.6% | MDA-MB-231 breast 87.5% | SF-268 CNS 93.1% | SF-295 CNS 103% | SF-539 CNS 83.2% | UACC-257 melanoma 80.2% | HCT-15 colon 71.3% | HT29 colon 19.9% | SNB-75 CNS 91.3% | SNB-19 CNS 59.5% | U251 CNS 40.8% | PC-3 prostate 64.3% | UACC-62 melanoma 77.1% | LOX IMVI melanoma 11.6% | SK-MEL-28 melanoma 97.3%
